A3A deaminase: human APOBEC3A DNA deaminase inhibition | recombinant A3A, FAM/TAMRA ssDNA deamination fluorescence | inhibition, % at 20 µM | AID 493011 | 330,000 compounds, 0.41% hits | P31941;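 active = at least 40% inhibition at 20 µM here, with at most 30% in a related deaminase screen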;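 also: plate controls were A3A with DMSO for no effect and wells lacking A3A enzyme for full effect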
Yeast superoxide: caloric restriction mimetics inhibiting age-related superoxide in yeast. S. cerevisiae aged cells, superoxide DHE fluorescence; hits give low values. superoxide response (% of plate mean), % at 10 µM. 330,000 compounds, 0.18% hits;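 active = superoxide response under a set limit, about three screen SD below normal, cut at about 65% in these data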;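 also: yeast aged for seven days with compound at 30 °C before DHE staining; 100% = average MFI of all compound-treated wells on the plate with controls excluded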
PfG6PD inh: PfG6PD (Plasmodium falciparum) enzyme inhibition; PfGluPho enzyme, NADPH resazurin-diaphorase fluorescence; inhibition, % at 20 µM; 350,000 compounds, 0.78% hits; AID 504690;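 active = inhibition reaching at least a set limit at 20 µM in the primary screen, cut at about 59% in these data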;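 also: 0% = DMSO wells with substrate and 100% = DMSO wells lacking glucose-6-phosphate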
APOBEC3G inh: blocks human APOBEC3G single-stranded DNA deamination. Q9HC16. 330,000 compounds, 0.28% hits. inhibition, % at 20 µM. recombinant A3G, ssDNA deamination FAM/TAMRA fluorescence;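 active = inhibition of at least 40% at 20 µM, with no more than 30% in the related APOBEC3A deaminase screen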;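 also: plate controls were DMSO wells with A3G for no effect and wells lacking A3G enzyme for full effect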
PfM18AAP inh-1: blocks P. falciparum M18 aspartyl aminopeptidase. recombinant PfM18AAP, H-Glu-NHMec fluorogenic cleavage. inhibition, % at 7.35 µM. 290,000 compounds, 1.2% hits;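 active = inhibition above the campaign mean inhibition over all tested compounds plus 3 SD, cut at about 28% in these data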;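 also: 0% = plate median of test compound wells and 100% = 2 mM ZnCl2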
PfM18AAP inh-2: PfM18AAP inhibition, confirmation; shares compounds with PfM18AAP inh-1; recombinant PfM18AAP, H-Glu-NHMec fluorogenic cleavage; inhibition, % at 7.35 µM; 2,400 compounds, 28% hits;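 active = mean inhibition over replicate wells above the hit cutoff set for the earlier primary screen, cut at about 29% in these data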;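 also: 0% = median of test compound wells and 100% = 2 mM ZnCl2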
CTSL1 confirm: Cathepsin L (human) inhibition, confirmation | 2,400 tested, under 10 active | purified cathepsin L1, Z-Leu-Arg-MCA fluorescence | inhibition, % at 5.96 µM | shares compounds with PfM18AAP inh-1 | AID 2178;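 active = average inhibition across replicates above the hit cutoff set in the earlier primary screen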;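 also: 0% = median of test compound wells and 100% = Z-Phe-Ala-diazomethylketone 1 µM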
Target sequence (P07711 whole entry, looked up): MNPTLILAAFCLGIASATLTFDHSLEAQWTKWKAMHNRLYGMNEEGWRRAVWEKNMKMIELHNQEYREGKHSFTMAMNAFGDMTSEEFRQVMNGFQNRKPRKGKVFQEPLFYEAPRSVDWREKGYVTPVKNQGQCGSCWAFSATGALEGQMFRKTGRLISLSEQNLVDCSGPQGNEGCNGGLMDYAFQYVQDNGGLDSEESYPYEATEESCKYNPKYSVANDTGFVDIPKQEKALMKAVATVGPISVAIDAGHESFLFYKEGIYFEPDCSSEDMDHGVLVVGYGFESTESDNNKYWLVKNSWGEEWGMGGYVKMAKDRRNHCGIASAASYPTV
A3G conf: APOBEC3G (human) deaminase inhibition, confirmed; recombinant A3G ssDNA deaminase, UDG/FAM-TAMRA fluorescence; shares compounds with APOBEC3G inh; inhibition, % at 20 µM; 890 compounds, 72% hits;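 active = inhibition reaching a set limit in any replicate at 20 µM, the limit being 80% of the first screen's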
UDG A3G counter: E. coli UDG inhibition in APOBEC3G counter-screen. inhibition, % at 20 µM. 710 tested, under 10 active. UDG counterscreen, FAM/TAMRA oligo fluorescence. shares compounds with APOBEC3G inh;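 active = compounds giving 40% or more inhibition at 20 µM in any one of the three replicates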;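 also: plate controls were DMSO wells with UDG and oligo for no effect and DMSO wells lacking both for full effect; inhibitors lower the FAM signal released by uracil excision and alkaline cleavage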
Target sequence (P12295 whole entry, looked up): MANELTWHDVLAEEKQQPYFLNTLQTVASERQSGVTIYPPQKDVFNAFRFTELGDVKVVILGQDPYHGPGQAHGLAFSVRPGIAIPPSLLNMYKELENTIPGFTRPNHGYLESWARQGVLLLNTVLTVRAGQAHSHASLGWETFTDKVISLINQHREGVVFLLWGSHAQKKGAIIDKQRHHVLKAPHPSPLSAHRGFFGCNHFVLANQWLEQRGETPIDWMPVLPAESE
PfG6PD confirm: PfG6PD inhibition, single-dose confirmed; shares compounds with PfG6PD inh; recombinant PfGluPho, NADPH-diaphorase-resazurin fluorescence; inhibition, % at 20 µM; 2,400 compounds, 34% hits;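 active = inhibition of at least 50% at 20 µM in any single replicate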;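 also: 0% = DMSO with substrate and 100% = DMSO lacking glucose-6-phosphate substrate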
Diaph ctr 10uM: counter-screen for P. falciparum G6PD inhibitors: diaphorase inhibitors, oxidizers; shares compounds with PfG6PD inh; diaphorase-coupled resazurin reduction, fluorescence, NADPH 10 uM; inhibition, % at 20 µM; 820 compounds, 39% hits; AID 504862;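 active = average inhibition reaching 50% or more with the compound at 20 µM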;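 also: resorufin red fluorescence formed as diaphorase reduces resazurin using NADPH; 0% = DMSO with enzyme and 100% = DMSO without enzyme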
Diaph ctr 30uM: inhibits diaphorase or oxidizes, flagging false PfG6PD hits | inhibition, % at 20 µM | Diaphorase/resazurin coupled assay, resorufin fluorescence, 30 uM NADPH | shares compounds with PfG6PD inh | 820 compounds, 29% hits | AID 504863;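 active = inhibition averaging 50% or more, tested at 20 µM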;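 also: 0% = DMSO with enzyme and 100% = DMSO wells lacking diaphorase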
An asterisk follows results filed as active; / = not tested or not shown. This is a sample that favours compounds with a hit; in the whole collection about 2.4% have one here.

SMILES	A3A deaminase	Yeast superoxide	PfG6PD inh	APOBEC3G inh	PfM18AAP inh-1	PfM18AAP inh-2	CTSL1 confirm	PfG6PD confirm	others
Cc1ccsc1-c1n[nH]c(=S)n1CC(C)C	-3	93	47	44*	34*	-13	5	/	A3G conf=90*;UDG A3G counter=-2
Cc1cc(-n2cnnn2)cc(C)c1S(=O)(=O)NCCOc1ccccc1	0	91	4	3	-2	/	/	/
O=C(COc1cccc(C(F)(F)F)c1)N1CCN(c2ccc(O)cc2)CC1	3	120	61*	27	33*	-24	4	1
C/C(=N\NC(=S)Nc1cc(S(=O)(=O)N2CCOCC2)ccc1Cl)c1ccc(N2CCOCC2)cc1	0	88	10	-4	10	/	/	/
COc1ccc(CCN2C(=O)CSC2=Nc2ccc(C(C)C)cc2)cc1OC	-1	98	47	-4	0	/	/	-8
CC(C)(C)c1cc(C(=S)N2CCN(CCO)CC2)cc(C(C)(C)C)c1O	3	79	60*	61*	36*	-7	2	11	A3G conf=56*;UDG A3G counter=-5
O=C(O)c1cccc(NC(=S)N/N=C/c2ccccc2OCc2ccc(Br)cc2)c1	2	121	10	-1	27	/	/	/
Nc1ccc(Oc2ccc3c(c2)C(=O)NC3=O)cc1	2	100	18	3	4	/	/	/
S=c1[nH]c2cnccc2n1Cc1ccccc1	-4	101	34	13	0	/	/	/
Cc1ccc(S(=O)(=O)N2CCC3(CC2)OCCN3S(=O)(=O)c2c(C)cc(C)cc2C)cc1	-2	86	-1	-3	/	/	/	/
Cc1ccc(-n2c(N)c(C(=O)N3CCN(C)CC3)sc2=S)cc1	-1	110	79*	46*	59*	19	1	70*	A3G conf=74*;UDG A3G counter=-3;Diaph ctr 10uM=6;Diaph ctr 30uM=8
CN1C(=O)c2ccc(C(=O)NC3CCCCC3)cc2C1=O	-3	100	-16	-6	-7	/	/	/
O=C(Cc1csc(N2CCOCC2)n1)N/N=C/c1ccc(O)c(O)c1O	/	/	72*	/	47*	16	-3	62*	Diaph ctr 10uM=57*;Diaph ctr 30uM=64*
COc1cc(Cl)c(C)cc1NC(=O)CSC1=NCCS1	1	124	21	0	/	/	/	/
OCCNCC(O)CN1c2ccccc2Sc2ccccc21 (stereo unspecified)	-12	96	-6	-5	-6	/	/	/
CCOC(=O)c1c(NC(=O)C2CCCO2)sc(C(=O)OC(C)(C)C)c1C (stereo unspecified)	4	97	63*	47*	35*	7	4	12	A3G conf=33*;UDG A3G counter=3
O=C(NC1CCCCC1)c1csnn1	/	/	-6	/	/	/	/	/
Cc1ccc(S(=O)(=O)NC(=O)Nc2ccc(N(C)C)cc2)cc1	4	69	73*	3	43*	-26	4	21
CC(C)c1ccc(N(CC(=O)N2CCN(Cc3ccccc3)CC2)S(C)(=O)=O)cc1	-7	106	-1	-5	-3	/	/	/
COc1ccccc1N/N=C/c1c(CO)cnc(C)c1O	-3	95	10	7	7	/	/	/
Cc1ccc(-n2c(-c3ccco3)n[nH]c2=S)cc1	-3	92	22	45*	32*	-5	-5	/	A3G conf=72*;UDG A3G counter=1
Cc1ccc(N=Cc2cccc(O)c2O)c(C)c1	5	101	/	75*	34*	37*	-4	/	A3G conf=31*
CCN=c1scc(C)n1/N=C/c1ccc(O)c(O)c1O	4	90	80*	3	46*	24	8	72*	Diaph ctr 10uM=25;Diaph ctr 30uM=37
Nc1nc(-c2cc(O)ccc2[N+](=O)[O-])cc(-c2ccccc2)c1[N+](=O)[O-]	25	100	76*	33	46*	-37	-2	-4
c1ccc([C@H]2CN3C(=N2)Sc2ccccc23)cc1	-2	110	25	-4	/	/	/	/
SMILES	A3A deaminase	Yeast superoxide	PfG6PD inh	APOBEC3G inh	PfM18AAP inh-1	PfM18AAP inh-2	CTSL1 confirm	PfG6PD confirm	others
O=C(CCNS(=O)(=O)c1ccc(Br)cc1)NCc1ccco1	-1	98	2	-6	/	/	/	/
Cc1ccc(-n2c(CCc3nc4ccccc4[nH]3)n[nH]c2=S)cc1	4	102	41	52*	33*	-20	-6	/	A3G conf=27
O=C(NCCCN1CCOCC1)c1sc2cc([N+](=O)[O-])ccc2c1Cl	-9	139	88*	58*	59*	33*	-3	95*	A3G conf=85*;UDG A3G counter=-2;Diaph ctr 10uM=-22;Diaph ctr 30uM=-21
O=C(/C=C/c1cccs1)N1CCN(c2ccc(O)cc2)CC1	-1	93	64*	31	45*	-10	5	36
Fc1ccc2nc(Nc3nc4c(F)cccc4s3)sc2c1	-1	95	-2	-6	-1	/	/	/
Cc1ccc(S(=O)(=O)N2CCC(C(=O)OCC(=O)Nc3cc(S(C)(=O)=O)ccc3Cl)CC2)cc1C	-2	103	10	-8	4	/	/	/
O=C(NNS(=O)(=O)c1ccc([N+](=O)[O-])cc1)c1ccncc1	3	98	-4	0	9	/	/	/
CC(=O)/C(=N/Nc1cccc(C)c1)N1CCOCC1	-3	90	4	45*	42*	-68	27*	/	A3G conf=3;UDG A3G counter=-3
Cc1cccc(C(C(=O)NC2CCCC2)N(C(=O)c2csnn2)C2CCCC2)c1 (stereo unspecified)	0	107	-8	-4	-15	/	/	/
CCOC(=O)c1c(C)n(C)c2cc(Br)c(O)c(O)c12	-5	100	68*	4	51*	53*	-5	18
S=C(Nc1ccccn1)c1ccccn1	6	105	67*	18	36*	-23	2	13
O=C(CCS(=O)(=O)c1ccc(F)cc1)Nc1nc(-c2ccncc2)cs1	4	111	61*	61*	52*	18	1	12	A3G conf=53*
CCCCc1nnc(NC(=O)c2ccc3[nH]c(=O)c(=O)[nH]c3c2)s1	1	82	-21	0	0	/	/	/
